The nature of assay [1]: NCI Yeast Anticancer Drug Screen. Data for the rad50 strain (AID 155).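 Note: 0% = growth of vehicle-only cultures of the same strain.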 Conditions: S. cerevisiae rad50 strain growth inhibition, active compounds read high. An outline of the steps: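 Readout: growth inhibition relative to vehicle-treated cultures. Compound exposure was carried out in a genetically defined yeast strain deficient in DNA damage repair.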
Assay [2] is described as follows: NCI Yeast Anticancer Drug Screen. Data for the mec2-1 strain (AID 157). As to conditions: S. cerevisiae mec2-1 strain, active compounds read high. An outline of the steps: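 Yeast mec2-1 mutant treated with compound. Readout: growth inhibition vs vehicle controls.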
Assay [3] is described as follows: NCI Yeast Anticancer Drug Screen. Data for the sgs1 mgt1 strain (AID 161).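 Note: 0% = growth of cultures given vehicle only.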 As to conditions: S. cerevisiae sgs1 mgt1 strain, active compounds read high. An outline of the steps:
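Mutant yeast exposed to compound; growth scored against vehicle-only wells.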

Assay [4] in a line: NCI Yeast Anticancer Drug Screen. Data for the cln2 rad14 strain (AID 165).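 Note: 0% = growth equal to vehicle treated cultures.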 As to conditions: S. cerevisiae cln2 rad14 strain, active compounds read high. In a few lines:
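cln2 rad14 yeast strain; compound exposure; growth inhibition read vs vehicle controls.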

Assay [5] is described as follows: NCI Yeast Anticancer Drug Screen. Data for the bub3 strain (AID 167). Conditions: S. cerevisiae bub3 mutant strain, active compounds read high. An outline of the steps: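 Readout: yeast growth inhibition, expressed relative to vehicle-only wells. The test organism is a mutant strain from a panel with lesions in DNA repair or checkpoint genes.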
A short description of assay [6]: NCI Yeast Anticancer Drug Screen. Data for the mlh1 rad18 strain (AID 175). As to conditions: S. cerevisiae mlh1 rad18 strain growth inhibition, active compounds read high. In a few lines: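 Yeast w/ defined DNA-repair lesions; compound exposure; growth vs vehicle controls → % inhibition.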
Where [7] appears, read: at 5.0 µM (retest, dose inferred, filed as 0.5).
[8] abbreviates: at 50.0 µM (retest, dose inferred, filed as 5.0).

SMILES strings stand for the structures. This is part of a sample that, as a whole, favours compounds with a hit. Of some 79,000 tested, about 15% had one in any assay. Unmarked numbers belong to inactive results. Calls of active or inactive are those of the source. Cut-off read from the data, not from the text of the source: active = growth inhibition above about 70%; inactive = the rest.

As for `CC1=C(C(=O)Nc2ccccc2)C(c2ccc(C(C)C)cc2)C(C(=O)Nc2ccccc2)=C(C)N1`, the growth inhibition in assay [1] (setting [7]) was 0%; in assay [1] (setting [8]), 94% (active); in assay [1] (at 50.0 µM) it was 97.5% (active); in assay [2] (setting [7]), -3%; in assay [2] (setting [8]), 91% (active); in assay [2] (at 50.0 µM), 94.6% (active). Besides, the growth inhibition in assay [3] (setting [7]) was 0%; in assay [3] (setting [8]) it was 94% (active); in assay [3] (at 50.0 µM), 47.6%; in assay [4] (setting [7]), -13%; in assay [4] (setting [8]) it was 94% (active); in assay [4] (at 50.0 µM), 90.8% (active). Besides, the growth inhibition was 2% in assay [5] (setting [7]); 93% (active) in assay [5] (setting [8]); 91% (active) in assay [5] (at 50.0 µM); -3% in assay [6] (setting [7]); 90% (active) in assay [6] (setting [8]); 96.2% (active) in assay [6] (at 50.0 µM).

With `Cc1ccc(C)c([N+](=O)[O-])c1`, the growth inhibition was -2% in assay [1] (setting [7]); 11% in assay [1] (setting [8]); 51.1% in assay [1] (at 50.0 µM); 1% in assay [2] (setting [7]); -2% in assay [2] (setting [8]); 17.6% in assay [2] (at 50.0 µM). Besides, the growth inhibition in assay [3] (setting [7]) is -1%; in assay [3] (setting [8]), -2%; in assay [3] (at 50.0 µM) it was 13.8%; in assay [4] (setting [7]) it was 1%; in assay [4] (setting [8]), 1%; in assay [4] (at 50.0 µM), -7.1%. The growth inhibition in assay [5] (setting [7]) is -1%; in assay [5] (setting [8]) it was 1%; in assay [5] (at 50.0 µM), 6.25%; in assay [6] (setting [7]), 0%; in assay [6] (setting [8]) it was 12%; in assay [6] (at 50.0 µM), 28.2%.

As for `C[Si](C)(C)CN1C(=O)c2ccccc2C1(O)c1ccccc1` (stereo unspecified), the growth inhibition in assay [1] (setting [7]) was -2%; in assay [1] (setting [8]), 69%; in assay [1] (at 50.0 µM) it was 69.8%; in assay [2] (setting [7]), -1%; in assay [2] (setting [8]), 66%; in assay [2] (at 50.0 µM), 35.8%. The growth inhibition in assay [3] (setting [7]) was -4%; in assay [3] (setting [8]) it was 74% (active); in assay [3] (at 50.0 µM) it was 47.5%; in assay [4] (setting [7]) it was -1%; in assay [4] (setting [8]) it was 29%; in assay [4] (at 50.0 µM) it was 42.5%. Besides, the results for the growth inhibition in assay [5] (setting [7]), in assay [5] (setting [8]) and in assay [5] (at 50.0 µM) were -3%, 33% and 4.2%, respectively.

As for `CCCCC(Cc1ccccc1)(C(=O)O)c1ccccc1` (stereo unspecified), the growth inhibition in assay [1] (setting [7]) is 11%; in assay [1] (setting [8]) it was 98% (active); in assay [1] (at 50.0 µM) it was 99% (active); in assay [2] (setting [7]), 18%; in assay [2] (setting [8]), 98% (active); in assay [2] (at 50.0 µM), 98.2% (active). The growth inhibition in assay [3] (setting [7]) was 16%; in assay [3] (setting [8]) it was 99% (active); in assay [3] (at 50.0 µM), 98.9% (active); in assay [4] (setting [7]) it was 31%; in assay [4] (setting [8]), 99% (active); in assay [4] (at 50.0 µM), 98% (active). Also, the growth inhibition in assay [5] (setting [7]) is 3%; in assay [5] (setting [8]) it was 97% (active); in assay [5] (at 50.0 µM) it was 96% (active); in assay [6] (setting [7]) it was 14%; in assay [6] (setting [8]), 99% (active); in assay [6] (at 50.0 µM), 98.8% (active).

As for `CCOC(=O)/C=C(\NC1CC(OC2C[C@](O)(C(C)=O)Cc3c(O)c4c(c(O)c32)C(=O)c2c(OC)cccc2C4=O)OC(C)C1O)C(=O)OCC` (stereo partly specified), the growth inhibition is 44% in assay [1] (setting [7]); 95% (active) in assay [1] (setting [8]); 68.8% in assay [1] (at 50.0 µM); 28% in assay [2] (setting [7]); 97% (active) in assay [2] (setting [8]); 74.3% (active) in assay [2] (at 50.0 µM). In addition, the growth inhibition in assay [3] (setting [7]) was 40%; in assay [3] (setting [8]), 95% (active); in assay [3] (at 50.0 µM), 90.5% (active); in assay [4] (setting [7]), 44%; in assay [4] (setting [8]), 92% (active); in assay [4] (at 50.0 µM), 88.7% (active). Moreover, the growth inhibition in assay [5] (setting [7]) was 43%; in assay [5] (setting [8]), 97% (active); in assay [5] (at 50.0 µM), 87.5% (active).

Consider `[C](#[C][Sn]([c]1ccccc1)([c]1ccccc1)[c]1ccccc1)[Sn]([c]1ccccc1)([c]1ccccc1)[c]1ccccc1`, for which the growth inhibition in assay [1] (setting [7]) is 98% (active); in assay [1] (setting [8]) it was 95% (active); in assay [1] (at 50.0 µM), 97.5% (active); in assay [2] (setting [7]) it was 99% (active); in assay [2] (setting [8]), 97% (active); in assay [2] (at 50.0 µM), 98.3% (active). The growth inhibition was 99% (active) in assay [3] (setting [7]); 97% (active) in assay [3] (setting [8]); 96.5% (active) in assay [3] (at 50.0 µM); 98% (active) in assay [4] (setting [7]); 95% (active) in assay [4] (setting [8]); 98.4% (active) in assay [4] (at 50.0 µM). The growth inhibition in assay [5] (setting [7]) is 98% (active); in assay [5] (setting [8]), 96% (active); in assay [5] (at 50.0 µM), 98.8% (active).

On to `COc1cc(C2c3cc4c(cc3C(OC3CCCCO3)C3COC(=O)C23)OCO4)cc(OC)c1OC` (stereo unspecified), for which the growth inhibition in assay [1] (setting [7]) was -2%; in assay [1] (setting [8]) it was 19%; in assay [1] (at 50.0 µM), 31.9%; in assay [2] (setting [7]), -1%; in assay [2] (setting [8]), 7%; in assay [2] (at 50.0 µM), 18.6%. Further, the growth inhibition is -10% in assay [3] (setting [7]); 11% in assay [3] (setting [8]); 23.4% in assay [3] (at 50.0 µM); -3% in assay [4] (setting [7]); -2% in assay [4] (setting [8]); 2.35% in assay [4] (at 50.0 µM). Besides, the growth inhibition in assay [5] (setting [7]) was 4%; in assay [5] (setting [8]), 30%; in assay [5] (at 50.0 µM), 54.4%; in assay [6] (setting [7]), -6%; in assay [6] (setting [8]) it was 14%; in assay [6] (at 50.0 µM), 33.9%.

In the case of `CCC(C)NC(=S)N/N=C(\C)c1ccccn1` (stereo unspecified), the growth inhibition in assay [1] (setting [7]) is 20%; in assay [1] (setting [8]), 100% (active); in assay [1] (at 50.0 µM), 78% (active); in assay [2] (setting [7]), 19%; in assay [2] (setting [8]), 99% (active); in assay [2] (at 50.0 µM), 85.7% (active). Besides, the growth inhibition in assay [3] (setting [7]) is 5%; in assay [3] (setting [8]), 98% (active); in assay [3] (at 50.0 µM), 90.6% (active); in assay [4] (setting [7]) it was 33%; in assay [4] (setting [8]), 100% (active); in assay [4] (at 50.0 µM), 90% (active). The growth inhibition was 0% in assay [5] (setting [7]); 100% (active) in assay [5] (setting [8]); 90.5% (active) in assay [5] (at 50.0 µM); 39% in assay [6] (setting [7]); 99% (active) in assay [6] (setting [8]); 89.2% (active) in assay [6] (at 50.0 µM).

Take `S=c1[nH]c2ccc(Br)cc2c(=S)n1-c1ccccc1`: the growth inhibition in assay [1] (setting [7]) was -1%; in assay [1] (setting [8]), 19%; in assay [1] (at 50.0 µM), 90.5% (active); in assay [2] (setting [7]) it was 1%; in assay [2] (setting [8]) it was 5%; in assay [2] (at 50.0 µM) it was 91.2% (active). Further, the growth inhibition is 0% in assay [3] (setting [7]); 24% in assay [3] (setting [8]); 89.5% (active) in assay [3] (at 50.0 µM); -1% in assay [4] (setting [7]); 4% in assay [4] (setting [8]); 88% (active) in assay [4] (at 50.0 µM). Moreover, the growth inhibition in assay [5] (setting [7]) is -9%; in assay [5] (setting [8]), 14%; in assay [5] (at 50.0 µM), 89.4% (active); in assay [6] (setting [7]) it was -29%; in assay [6] (setting [8]), 5%; in assay [6] (at 50.0 µM) it was 87.7% (active).

Take `Cc1ccc(S(=O)(=O)C2C=CC=CC=C2)cc1`: the growth inhibition is -156% in assay [1] (setting [7]); 84% (active) in assay [1] (setting [8]); 76.8% (active) in assay [1] (at 50.0 µM); -51% in assay [2] (setting [7]); 54% in assay [2] (setting [8]); 86% (active) in assay [2] (at 50.0 µM). Moreover, the growth inhibition in assay [3] (setting [7]) was -64%; in assay [3] (setting [8]), 77% (active); in assay [3] (at 50.0 µM), 14.7%; in assay [4] (setting [7]) it was -62%; in assay [4] (setting [8]), 42%; in assay [4] (at 50.0 µM), 52%. Further, the growth inhibition in assay [5] (setting [7]) is -71%; in assay [5] (setting [8]), 66%; in assay [5] (at 50.0 µM), 71% (active); in assay [6] (setting [7]), -140%; in assay [6] (setting [8]), 87% (active); in assay [6] (at 50.0 µM) it was 82% (active).
